The whole screen tested about 310,000 compounds, of which about 1,900 (0.61%) were called active.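 The calls were made as follows: active = plate-corrected calcium response at least 3 library SD above typical, normal starting fluorescence, not activating the receptor alone; inactive = the rest.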 The sample as a whole holds a higher share of actives than the screen did.

The target in this experiment is Mas-related G-protein coupled receptor member X1 (Homo sapiens) (UniProt Q96LB2). The experiment is described as follows: positive allosteric modulators of MrgX1, primary screen, HEK293 cells, Fluo-4 calcium flux (AID 588675).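 Also: compound read alongside a low EC10 to EC30 dose of BAM8-22 agonist.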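 As to B-score: peak minus trough fluorescence over baseline measured at the second addition.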 The settings on record: MrgX1-HEK293, Fluo-4 calcium flux, FDSS, at 10 µM; stronger effect = higher value.
Sequence of Mas-related G-protein coupled receptor member X1 (Homo sapiens) (Q96LB2 whole entry, looked up): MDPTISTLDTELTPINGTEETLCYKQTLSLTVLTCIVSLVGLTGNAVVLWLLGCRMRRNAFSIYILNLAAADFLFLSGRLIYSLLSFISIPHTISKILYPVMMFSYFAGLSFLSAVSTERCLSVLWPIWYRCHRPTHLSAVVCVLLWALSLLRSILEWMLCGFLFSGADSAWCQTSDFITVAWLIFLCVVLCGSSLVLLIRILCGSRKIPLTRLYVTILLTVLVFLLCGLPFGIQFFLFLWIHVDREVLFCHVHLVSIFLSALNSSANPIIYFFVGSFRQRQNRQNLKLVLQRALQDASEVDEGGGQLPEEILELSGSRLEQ
`CC[C@H]1CC2CN3CCc4c([nH]c5ccccc45)C(C(=O)OC)(C2)C13` (stereo not given in full): the B-score is 13 (active).

Regarding `CN1CCc2cc3c(cc2[C@H]1[C@@H]1OC(=O)c2c1ccc1c2OCO1)OCO3`, the B-score result was “inactive”.

Regarding `O=C(COC(=O)c1ccccc1)Nc1ccc(Cl)cc1C(=O)c1ccccc1`, the B-score result is “inactive”.

As for `Cc1nc2ccccn2c1P(=S)(N1CCCCC1)N1CCCCC1`, the B-score is 13.5 (active).

With `CC1CCCCN1Cc1cccnc1` (stereo not given), the B-score entry was “inactive”.

As to `COc1ccc(S(=O)(=O)NCc2ccc(C(=O)N3CCC4(CC3)OCCO4)cc2)cc1`, the B-score entry is “inactive”.

`CN(C)C(=O)Oc1ccc(OCc2cccc[n+]2C)cc1`: the B-score result is “inactive”.

With `Cc1ccc(-c2nn(CCC#N)cc2C(=O)O)cc1C`, the B-score result is “inactive”.

Take `CCOC(=O)CC1=C(C(=O)OCC)C2(C(=O)N1)C(C(=O)OC)=C(N)Oc1ccccc12` (stereo not given): the B-score entry is “inactive”.

For the compound `c1ccc(CC2CCCCN2)cc1` (stereo not given), the B-score result was “inactive”.

For `COC(=O)CN1C(=O)C2(C(C(=O)OC)=C(N)Oc3ccccc32)C2=C1CC(C)(C)CC2=O` (stereo not given), the B-score result was “inactive”.

On to `CCOc1cccc(=NC2CCCCC2)c2c(C)[nH]c(C)c12`, for which the B-score result is “inactive”.

Take `C=CCN1C(=O)C2(C(C(=O)OCC)=C(N)Oc3c2c(=O)oc2ccccc32)c2ccccc21` (stereo not given): the B-score was 27.7 (active).

`CN(C)C(=O)Oc1ccc2c(c1)O/C(=C\c1ccccc1)C2=O`: the B-score entry was “inactive”.

For `O=Cc1cn(Cc2ccc(F)cc2Cl)c2ccccc12`, the B-score result is “inactive”.

The values are drawn from PubChem BioAssay AID588675 (Johns Hopkins Ion Channel Center, 2011).
